Laboratory results as given in PubChem BioAssay AID1445 (SRMLSC, 2008).
In all, about 220,000 compounds went through this assay and about 910 (0.41%) were called active. This is one part of a sample in which actives are shown more often than they occur.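 Rule for the calls: active = primary inhibition above the hit cutoff, then over 50% inhibition at one or more dose response concentrations (cut at about 23% in these data, passing the limit was not always enough); inconclusive = conflicting primary data, or primary hits not chosen for dose response; inactive = low primary inhibition, or under 50% at every dose.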 Potency and affinity values are given separately.

biological target: Aminopeptidase N (Plasmodium falciparum (isolate 3D7)) (UniProt O96935); test: malaria alanyl aminopeptidase activity blockers – biochemical, fluorogenic H-Leu-NHMec substrate, 1536-well (AID 1445); details: recombinant M1AAP, H-Leu-NHMec fluorogenic kinetic assay; at 30 µM, active compounds read high unless noted;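 note: plate controls were DMSO full reaction for no effect and no enzyme background for full effect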
Sequence (O96935 whole entry, looked up): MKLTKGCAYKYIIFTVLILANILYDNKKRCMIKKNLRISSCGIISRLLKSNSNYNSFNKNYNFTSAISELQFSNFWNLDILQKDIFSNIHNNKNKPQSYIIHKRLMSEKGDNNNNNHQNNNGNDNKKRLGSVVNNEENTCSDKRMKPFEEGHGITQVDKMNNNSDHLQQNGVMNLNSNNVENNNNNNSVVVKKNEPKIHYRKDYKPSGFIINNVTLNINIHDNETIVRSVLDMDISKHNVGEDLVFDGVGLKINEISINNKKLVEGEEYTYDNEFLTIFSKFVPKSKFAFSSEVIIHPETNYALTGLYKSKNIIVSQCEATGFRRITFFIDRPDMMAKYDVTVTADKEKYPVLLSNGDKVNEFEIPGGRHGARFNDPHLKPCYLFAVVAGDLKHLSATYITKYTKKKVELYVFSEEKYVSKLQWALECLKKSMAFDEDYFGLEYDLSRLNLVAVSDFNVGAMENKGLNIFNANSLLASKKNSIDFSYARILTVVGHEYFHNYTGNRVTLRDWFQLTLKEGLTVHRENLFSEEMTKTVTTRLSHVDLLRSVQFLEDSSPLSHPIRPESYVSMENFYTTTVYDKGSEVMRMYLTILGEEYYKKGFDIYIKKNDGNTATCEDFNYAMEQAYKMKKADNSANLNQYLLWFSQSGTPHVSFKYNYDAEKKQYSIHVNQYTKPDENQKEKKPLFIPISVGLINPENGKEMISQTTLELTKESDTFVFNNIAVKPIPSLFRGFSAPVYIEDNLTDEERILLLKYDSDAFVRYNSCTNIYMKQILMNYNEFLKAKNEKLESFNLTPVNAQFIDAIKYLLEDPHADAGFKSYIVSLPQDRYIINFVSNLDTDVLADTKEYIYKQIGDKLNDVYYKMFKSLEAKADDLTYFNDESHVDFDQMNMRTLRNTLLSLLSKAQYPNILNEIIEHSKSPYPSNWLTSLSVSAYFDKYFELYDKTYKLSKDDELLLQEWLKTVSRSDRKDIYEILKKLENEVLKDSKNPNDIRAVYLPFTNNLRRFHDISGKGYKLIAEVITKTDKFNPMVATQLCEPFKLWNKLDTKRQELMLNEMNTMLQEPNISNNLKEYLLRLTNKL

SMILES	inhibition
COc1ccc(N/N=C(\C=N\O)C(=O)c2ccc(OC)cc2)cc1	24.1% (active)
COc1ccccc1NS(=O)(=O)c1ccc(O)c(C(=O)OCC(=O)Nc2ccccc2F)c1	-2.66% (inactive)
Cc1[nH]c2ccccc2c1CCNC(=O)CCC(=O)c1ccccc1	0.77% (inactive)
Cc1cc(N2CCN(c3ccccn3)CC2)n2c(nc3ccccc32)c1C#N	-0.82% (inactive)
Cc1c(C)c2cc(Cl)c(O)c(CN(C)C)c2oc1=O	14.8% (inactive)
C=CCNC(=O)c1ccc([N+](=O)[O-])c(Cl)c1	1.78% (inactive)
O=C(NCc1ccco1)c1cccc(F)c1	4.04% (inactive)
O=C(CN1CCN(Cc2ccc(Cl)cc2)C1=O)NCCN1CCCC1	1.07% (inactive)
O=C(NC1CCCCC1)N1CCN(C(=O)c2ccco2)CC1	-0.86% (inactive)
c1ccc(-c2nc3nc4ccccc4nc3n2CC2CCCO2)cc1 (stereo not drawn)	15.8% (inactive)
Cc1ccc(-n2c(=O)cc(N3CCc4ccccc4C3)[nH]c2=O)cc1	3.06% (inactive)
CCOC(=O)CC1C(=O)NCCN1S(=O)(=O)c1ccc(C)cc1 (stereo not drawn)	-1.42% (inactive)
O=C1CNC(=O)/C1=C\N1CCN(C(c2ccccc2)c2ccccc2)CC1	10.1% (inactive)
Nn1c(SCC(=O)NC2CCCCC2)nnc1-c1ccccc1	3.83% (inactive)
O=C(Nc1ccc(OCC(F)(F)C(F)F)cc1)c1ccncc1	3.56% (inactive)
COc1ccc(/C=C2/SC(=O)N(CCC(=O)Nc3ccccc3)C2=O)cc1OC	-3.04% (inactive)
O=S(=O)(NC1CCCC1)c1ccc(S(=O)(=O)N2CCCN(Cc3ccccc3)C2)cc1	0.63% (inactive)
COc1ccc(NC(=O)c2oc3ccccc3c2NC(=O)c2ccc3c(c2)OCO3)cc1	2.18% (inactive)
CCCc1ccc(-c2ccc(F)c(N)c2)nc1	6.24% (inactive)
c1ccc(OCc2nn3c(-c4ccco4)nnc3s2)cc1	-2.34% (inactive)
Cc1ccc(-c2cc(C(=O)O)n[nH]2)o1	5.31% (inactive)
COCCCN(C(=O)c1cc2c(s1)CCC2)c1c(N)n(Cc2ccccc2)c(=O)[nH]c1=O	-2.38% (inactive)
COc1cccc(-n2c(SCC(=O)NC3CCCCC3)nc3n[nH]c(C)c3c2=N)c1	57.3% (active)
C=C(Br)Cn1c(CCC)nc2ccccc21	-1.16% (inactive)
O=C(NCCCn1ccnc1)/C(=C\c1cccs1)NC(=O)c1ccco1	2.24% (inactive)

SMILES	inhibition
CN(C(=O)c1ccccc1NC(=O)C(F)(F)F)c1ccccc1	4.16% (inactive)
COc1ccc(C2CC(c3c(-c4ccccc4)c4cc(Cl)ccc4[nH]c3=O)=NN2S(C)(=O)=O)cc1 (stereo not drawn)	2.82% (inactive)
COc1ccc(CNC(=O)c2csc(Cc3ccccc3)n2)cc1	2.78% (inactive)
Cc1cc(C)n(CC(=O)N/N=C/c2cc([N+](=O)[O-])ccc2O)n1	31.6% (inactive)
Cc1ccc(NS(=O)(=O)Cc2ccccc2)nc1	5.38% (inactive)
N#Cc1cc2c(nc1SCc1ccccc1)CCCC2	5.77% (inactive)
CCc1nn(C(C)C(=O)N2CCc3ccccc3C2)c(=O)c2cc3occc3n12 (stereo not drawn)	2.28% (inactive)
O=C(NCc1n[nH]c(=S)n1-c1ccc(Br)cc1)c1ccc(S(=O)(=O)N2CCOCC2)cc1	2.45% (inactive)
CCN(CC(=O)Nc1ccccc1OC)C(=O)COc1ccc2ccccc2c1	5.71% (inactive)
CN(C)CC(C)(C)CNC(=S)Nc1ccc(S(=O)(=O)N2CCOCC2)cc1	2.96% (inactive)
CN(CC(=O)Nc1ccc(F)cc1)C(=O)COc1ccc(C(=O)c2ccccc2)cc1	2.01% (inactive)
COc1ccc(/C=C/C(=O)Nc2sc(Cc3ccccc3)c(C)c2C(N)=O)cc1	10.2% (inactive)
CCOC(=O)c1cc(C)sc1/N=C/C1C(=O)CC(C)(C)CC1=O	1.61% (inactive)
c1coc(-c2nc3nc4ccccc4nc3n2CC2CCCO2)c1 (stereo not drawn)	26% (active)
CCN(CC)CCCNC(=O)c1ccc(N2CCCCC2)c(NS(=O)(=O)c2ccc(C)cc2)c1	-3.11% (inactive)
OCCNCCOc1ccccc1F	7.92% (inactive)
O=C(CSc1nccn1-c1cccc(Cl)c1)Nc1ccc2c(c1)OCCO2	24.5% (active)
Cc1ccc(S(=O)(=O)Nc2cc(-c3ccc(Cl)cc3)nn2C)cc1	4.66% (inactive)
O=C(NCc1ccco1)C1CCCN(S(=O)(=O)c2cccc3cccnc23)C1 (stereo not drawn)	9.65% (inactive)
CCn1c(CSc2nc3ccccc3s2)nnc1SCC(=O)c1ccc(O)cc1O	6.78% (inactive)
CC(/C=N/NC(=O)CNc1n[nH]c(=O)[nH]c1=O)c1ccccc1 (stereo not drawn)	3.79% (inactive)
CCS(=O)(=O)N1CCCC(C(=O)NCc2ccc3c(c2)OCO3)C1 (stereo not drawn)	1.85% (inactive)
O=C(O)c1ccc(-c2nc(-c3ccccc3)c(-c3ccccc3)[nH]2)cc1	23.1% (inactive)
COc1ccc(-c2nnc(SCC(=O)Nc3ccccc3)n2C)cc1	0.31% (inactive)
Cc1ccc(NS(=O)(=O)c2ccc(NS(=O)(=O)c3cccs3)cc2)cc1	-3.61% (inactive)

SMILES	inhibition
CCOc1cc(NS(=O)(=O)c2ccc(OC)cc2)c(OCC)cc1NC(=O)c1ccco1	1.99% (inactive)
CCN(CC)Cc1c(O)c(Cl)cc2c3c(c(=O)oc12)CCCC3	9.62% (inactive)
CC(=O)CCc1c(C)nc2ccc(C(=O)O)cc2c1Cl	11.9% (inactive)
CCCCN(CC)CCCNC(=O)c1cc2cc3ccc(OC)cc3nc2o1	29.5% (inactive)
CN(C)S(=O)(=O)c1ccc(C(=O)N2CCN=C2SCc2cccnc2)cc1	-3.94% (inactive)
O=C(O)c1ccc(N/N=C/c2ccc(-c3cccc(Cl)c3)o2)cc1	13.1% (inactive)
CCOC(=O)N1CCN(S(=O)(=O)c2ccc(C(=O)Nc3sc4c(c3C#N)CCC4)cc2)CC1	4.62% (inactive)
Cc1cccc(N2CCN(Cc3cnc(Cl)s3)CC2C)c1 (stereo not drawn)	3.39% (inactive)
Cc1ccc(CNC(=O)C(Cc2ccccc2)NS(=O)(=O)c2cccs2)cc1 (stereo not drawn)	-3.28% (inactive)
Cc1cccc(-c2c3c(=O)n(C)c(=O)n(C)c3cn2C(C)(C)C)c1	7.14% (inactive)
CCOC(=O)CN(C(=O)CNC(=O)c1ccco1)C(C(=O)NC1CCCCC1)c1cccs1 (stereo not drawn)	2.4% (inactive)
Cc1ccc(-c2nc(N=Nc3ccc(O)cc3)n[nH]2)cc1	15.9% (inactive)
Cc1ccc(NC(=O)Nc2sc(=S)n(C)c2C)cc1	-0.53% (inactive)
COc1ccccc1C(=O)Nn1c(C2CCC2)nc2ccccc2c1=O	28.5% (inactive)
COc1cc(/C=C/c2nc(-c3ccccc3O)n[nH]2)cc(OC)c1OC	1.7% (inactive)
CCCn1c(CNc2ccccc2O)nc2ccccc21	0.88% (inactive)
CCCc1nnc(NC(=O)CN2CCN(C)CC2)s1	5.59% (inactive)
O=C(NCCc1nc2ccccc2[nH]1)/C(=C/c1ccco1)NC(=O)c1ccc(Br)cc1	3.21% (inactive)
CN1C(=O)S/C(=C/c2ccccc2OCc2ccc(C(=O)O)cc2)C1=O	6.59% (inactive)
O=S(=O)(Nc1ncccn1)c1ccc(NS(=O)(=O)c2cc(Cl)ccc2Cl)cc1	30.4% (inactive)
C=CCn1c(SCc2c(C(=O)OC)sc(N)c2C(=O)OC)nnc1-c1ccc(Br)cc1	6.79% (inactive)
CCOc1ccccc1C1C(C(=O)OC)=C(N)OC2=C1C(=O)CCC2 (stereo not drawn)	3.31% (inactive)
CC(C(=O)O)N1C(=O)/C(=C/C=C/c2ccco2)SC1=S (stereo not drawn)	10.5% (inactive)
COCc1cc(C)nc(OCC(=O)N/N=C\c2cc(C)n(-c3cccc(C(F)(F)F)c3)c2C)c1C#N	6.82% (inactive)
CCCc1cc(=O)oc2c(C)c3occ(C)c3cc12	-0.02% (inactive)

SMILES	inhibition
CC/C(C)=C1\SC(N2CCN(c3cccc(C(F)(F)F)c3)CC2)=NC1=O	-4.38% (inactive)
Nc1cc(N)nc(SCc2cccnc2)n1	-6.1% (inactive)
O=C(CCc1nc2ccccc2[nH]1)Nc1ccccc1F	-0.01% (inactive)
COc1ccc(-n2nnnc2SCC(=O)N2CCCC2)cc1OC	0.63% (inactive)
CCN1C(=O)c2ccc(C(=O)NCc3ccccc3)cc2C1=O	1.2% (inactive)
Cc1cccc2cc(COC(=O)c3cccc([N+](=O)[O-])c3)c(=O)[nH]c12	3.82% (inactive)
O=Cc1ccc2cccnc2n1	3.17% (inactive)
COc1cc(OC)c(NC(C)C(=O)N2CCCC2)cc1Cl (stereo not drawn)	11.4% (inactive)
CCCn1c(N2CCN(C)CC2)nc2c1c(=O)[nH]c(=O)n2C	-4.63% (inactive)
Cc1ccc(C)c(Oc2coc3cc(OCC(=O)Nc4ccccc4C(C)C)ccc3c2=O)c1	2.02% (inactive)
CC1CC(=O)Nc2ccccc2N1S(=O)(=O)c1ccc(Br)cc1 (stereo not drawn)	-1.92% (inactive)
CCC(C)Sc1nc2c(c(=O)n1C)SC(C)C2 (stereo not drawn)	23.5% (active)
COc1cc(NC(=O)CN(C)Cc2cccc(F)c2)c(C)cc1[N+](=O)[O-]	13.2% (inactive)
CCn1cnc2c1c(=O)n(CC(=O)Nc1cc(C)on1)c(=O)n2Cc1ccccc1	-3% (inactive)
C=CCn1c(=NC(=O)CC)n(C)c2ccccc21	0.56% (inactive)
COc1ccc2c(CC(=O)NCC3CCC(C(=O)O)CC3)cc(=O)oc2c1 (stereo not drawn)	3.73% (inactive)
COc1ccc(/C=C2/C(=N)N3C(=NC2=O)Sc2cc(S(C)(=O)=O)ccc23)cc1OC	4.37% (inactive)
CCOc1ccccc1NC(=O)CCNC(=O)c1ccc(Cl)cc1	-0.92% (inactive)
COc1ccc(S(=O)(=O)N(NC2=NS(=O)(=O)c3ccccc32)C(=O)C(C)C)cc1	9.06% (inactive)
CN(C)CCNC(=O)NC1CCCCC1	4.13% (inactive)
Cn1c(C(=O)N2CCCC(C(=O)NCc3ccc4c(c3)OCO4)C2)cc2sccc21 (stereo not drawn)	5.35% (inactive)
Cc1cc2cc(C(c3nnnn3Cc3ccco3)N3CCCCC3)c(=O)[nH]c2cc1C (stereo not drawn)	26.8% (active)
COc1cc(C=C2C(=O)c3ccccc3C2=O)ccc1O	12.8% (inactive)
